Assay outcomes from PubChem BioAssay.
This is a sample that favours compounds with a hit; in the whole collection about 1.6% have one here.
12-LOX inh: inhibitors of human 12S-lipoxygenase ALOX12 | P18054 | purified 12hLO, xylenol orange hydroperoxide absorbance | Potency, µM (top dose mostly 108 µM), most hits filed as inhibitors | 580,000 tested, 1.1% active | AID 1671190
Target sequence (P18054 whole entry, looked up): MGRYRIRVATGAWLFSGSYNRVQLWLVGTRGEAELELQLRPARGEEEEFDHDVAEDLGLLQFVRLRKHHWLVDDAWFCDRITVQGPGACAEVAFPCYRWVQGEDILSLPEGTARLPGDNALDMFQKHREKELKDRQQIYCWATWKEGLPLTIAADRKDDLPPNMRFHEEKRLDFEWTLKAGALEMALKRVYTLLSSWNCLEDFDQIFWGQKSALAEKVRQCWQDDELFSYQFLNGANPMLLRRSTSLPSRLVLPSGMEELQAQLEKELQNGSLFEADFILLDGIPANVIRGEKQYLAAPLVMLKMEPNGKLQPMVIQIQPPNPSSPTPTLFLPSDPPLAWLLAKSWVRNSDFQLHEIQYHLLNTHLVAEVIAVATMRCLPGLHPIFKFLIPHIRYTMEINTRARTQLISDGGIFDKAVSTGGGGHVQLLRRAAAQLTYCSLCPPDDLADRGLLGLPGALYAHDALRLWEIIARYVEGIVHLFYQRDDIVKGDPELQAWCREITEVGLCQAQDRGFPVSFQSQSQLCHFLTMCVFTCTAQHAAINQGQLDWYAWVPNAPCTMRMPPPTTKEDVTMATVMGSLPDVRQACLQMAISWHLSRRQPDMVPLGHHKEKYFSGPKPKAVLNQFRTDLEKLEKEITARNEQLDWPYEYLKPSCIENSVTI
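Purified human 12hLO (150 nM final) in 25 mM Hepes, 0.01% Triton X-100, pH 7.0 was preincubated 15 min at room temperature with compound. Then 40 uM arachidonic acid was added, 30 min. Hydroperoxide was read by Fe-XO absorbance ratio 573/405 nm.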
gsp antagonist: antagonists of gsp mutant (McCune-Albright syndrome); gsp-mutant cells, cAMP HTRF, 30 min; Potency, µM (doses to about 76.9 µM), hits mostly inhibitors; 340,000 tested, 0.4% active; AID 624288; calls by dose curve; cell line not stated here;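 also: intracellular cAMP measured with PDE inhibitor Ro 20-1724 present during compound exposure; nearly all actives have a fitted effect of over 65% in size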
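HTRF cAMP measurement after 30 min RT detection following 30 min, 37C compound treatment alongside […] (added as 300 uM solution) in G418-selected cells seeded at 2000/well and grown 16–24 h.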
FUS suppressor: rescues growth of FUS-expressing yeast; Potency, µM (titrated, usually from 76.6 µM), actives largely listed as activators; S. cerevisiae FUS-expressing, growth rescue, OD600, 24 h; 390,000 tested, 0.24% active; AID 1347120; also: nearly all actives have a fitted effect of over 55% in size
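Steps: raffinose overnight preculture; dilution to OD 0.005 in 2% galactose minimal medium; compound addition (concentration series); 24hr at 30C, 99% humidity; absorbance read at 600 nm.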
gsp ag: gsp mutant agonism. 340,000 tested, 0.13% active. gsp mutant cells, cAMP HTRF, 30 min. Potency, µM (series often up to 76.9 µM), most hits filed as activators; active = well fitted activation curve with a large enough effect; inconclusive = small, poorly fitted or top-dose-only effect, or another doubt; inactive = no such curve, though single readings can be large or run the other way; cell line not stated here;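 also: phosphodiesterase inhibitor Ro 20-1724 added with compounds to block cAMP breakdown; nearly all actives have a fitted effect of over 60% in size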
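Cells in DMEM/10% FBS with G418 were pretreated with compounds in DMSO plus […] (300 uM stock) for 30 min at 37C. cAMP was measured by HTRF (cAMP-d2 plus anti-cAMP antibody-K) after 30 min at room temperature.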
Mito fusion act: blocks mitochondrial division or promotes mitochondrial fusion. S. cerevisiae fusion-defective mutant growth rescue, CellTiterGlo 48 h. Potency, µM (top dose mostly 46.1 µM), most hits filed as activators. 320,000 tested, 0.23% active. AID 485298; also: nearly all actives have a fitted effect of over 45% in size
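Luminescent cell viability in 1536-well qHTS format served as the measure of rescued growth in ts fusion-mutant S. cerevisiae cultured on non-fermentable YPEG for 48 hours at 37C.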
Numbers stand for hits; – = inactive; ? = inconclusive; · = no result shown; ! = not confirmed by another sample; [ ] = dose if it differs, or a comment. Unless noted, calls follow the shape of the dose curve; as a rule, active = well fitted curve in the direction sought with a large enough effect; inconclusive = small, poorly fitted or top-dose-only effect, or another doubt; inactive = no such curve, though single readings can be large; an effect the other way counts as inactive or inconclusive.

SMILES	12-LOX inh	gsp antagonist	FUS suppressor	gsp ag	Mito fusion act
Cc1ccc2nc(N3C(=O)C(O)=C(C(=O)c4ccc(C)o4)C3c3cccc(O)c3)sc2c1 (configuration not stated)	12.6µM!	–	–	–[15.4 µM]	–
COc1cccc(CN2Cc3cc(NC(=O)c4cc(OC)cc(OC)c4)ccc3OCC2=O)c1	–	·	·	·	·
CC(=O)c1ccc(C(=O)O)s1	16µM	·	·	·	·
COc1ccc(C(=O)Nc2cc3c(cc2N2CCCCC2)n(C)c(=O)n3C)cc1OC	–	–	–	–	13µM
CCCCNC(=O)c1cnc(Cc2c[nH]c3ccccc23)c(I)c1	40µM	·	·	·	·
Cc1ccccc1NC(=O)Cn1c(C)cc2ccccc21	–	·	·	·	·
COc1ccc(/C=C2/C(=O)N(c3nc4ccccc4s3)N=C2CSc2ccc(Cl)cc2)cc1	5.01µM	–	–	–	–
COc1ccc(/C=C/C(=O)c2ccc(C(=O)O)s2)cc1OC	5.62µM	·	·	·	·
O=C(N/N=C/c1ccc(Br)s1)c1cccc(Cl)c1	–	·	·	·	·
COc1cccc(C2=CC(=O)CC(c3ccco3)C2)c1 (configuration not stated)	35.5µM	–	–	–	·
COc1cc(/C=N/NC(=S)NCc2ccccc2)ccc1OCC#N	?	–	–	–	–
CCCNC(=O)NC(=O)COC(=O)c1cc(C)nc2ccccc12	–	·	·	·	·
Cc1noc(C)c1-c1nc(N2CCN(C)CC2)c2ccccc2n1	18µM	·	·	·	·
Cc1nc(SCc2ccccc2)[nH]c(=O)c1CCC(=O)N1CCC(C)CC1	–	·	·	·	·
COc1ccc(OC)c(NC(=O)C(C)OC(=O)c2cc3ccccc3[nH]2)c1 (configuration not stated)	–	22µM	–	–	·
COc1cccc(CNCC(O)COc2ccc(C(=O)c3ccccc3)cc2)c1 (configuration not stated)	–	–	–	–	–
Cc1c(/C=N/Nc2nc3ccccc3[nH]2)c2ccccc2n1C	?	39.8µM	?	–[15.4 µM]	–
Cc1ccc(-c2cc(C(=O)O)c3cc(Cl)ccc3n2)o1	7.94µM!	·	·	·	·
CC(=O)c1ccc(N2CCN(c3ncccn3)CC2)cc1	–	–	–	–[15.4 µM]	25µM
CCOc1ccc(/C(O)=C2\C(=O)C(=O)N(c3nccs3)C2c2ccc(C)cc2)cc1 (configuration not stated)	6.3µM	·	·	·	·
CC(=O)Nc1ccc(S(=O)(=O)Nc2nc3cc4c(cc3nc2Cl)OCCO4)cc1	–	–	–	–[15.4 µM]	–
CCCCNc1nc2c(S(=O)(=O)c3ccccc3)nnn2c2ccccc12	–	–	–	22µM	–
Cc1ccc(N=C2NC(=O)S/C2=C\c2ccco2)cc1	?	–	–	?	–
CCOC(=O)c1cc(NC(=O)c2cccnc2)ccc1N1CCOCC1	–	–	–	–[15.4 µM]	–
Cc1ccc(S(=O)(=O)N2CCC(C(=O)OC(C)C(=O)N3CCCCCC3)CC2)cc1C (configuration not stated)	–	·	·	·	·
SMILES	12-LOX inh	gsp antagonist	FUS suppressor	gsp ag	Mito fusion act
Cc1ccc(-c2cc(-c3ccc(F)cc3)nc(N)c2C#N)o1	6.31µM	–[15.4 µM]	–	–	–
COc1ccc(O)c(O)c1/C=C1\[C@@H](C)CCC2C(C)(C)CCC[C@]12C (some centres not stated)	2.2µM	·	·	·	·
CC(=O)Nc1ccc(SCC(=O)c2cc(C)n(-c3ccccc3)c2C)cc1	–	–	–	–[15.4 µM]	?
Fc1ccc(N=c2ssnc2Cl)c(F)c1	7.1µM	–	–	–	–
Cc1ccc(CCN2CCCCC23Cc2ccccc2CN(C(=O)CCC(=O)O)C3)cc1 (configuration not stated)	32µM	·	·	·	·
O=C(c1ccccc1)c1ccc(OCC(O)CNCc2ccc(Cl)cc2)cc1 (configuration not stated)	7.08µM	–	–	–	–
CCC1CCCCN1S(=O)(=O)c1ccc(NC(=O)c2cccs2)cc1 (configuration not stated)	–	–	–	–	16µM
O=C(CC12CC3CC(CC(Br)(C3)C1)C2)NCCc1ccccc1	–	·	·	·	·
Cc1ccc(CN2CCc3nc(C(=O)Nc4ccccc4)oc3CC2)cc1	–	·	·	·	·
COCC(=O)NC[C@@H]1C=C(C)[C@H](Cc2nc3ccc(Cl)cc3[nH]2)C[C@H]1C(C)C	–	·	·	·	·
Cc1csc(/C(C#N)=C\C2=Cc3cc(Cl)ccc3OC2)n1	50.1µM	·	·	·	·
O=C(Nc1cnc(-c2cccc(Cl)c2)nc1)c1ccccc1F	–	·	·	·	·
NC(=S)N/N=C1/CCSc2ccc3ccccc3c21	20µM	–	–	–[15.4 µM]	–
CCCCN(C)C(=O)C1CCCN(S(=O)(=O)c2ccc3c(c2)CC(C)N3C(=O)C2CC2)C1 (configuration not stated)	–	–	–	–	1.1µM
CCOC(=O)c1c(NC(=O)C2=C(C)NC(=S)NC2c2ccc(F)cc2)sc(C)c1C (configuration not stated)	28.2µM	?	–	–	?
O=C(Nc1nnc(C(F)(F)F)s1)C1COc2ccccc2O1 (configuration not stated)	?	35µM	–	–	–
CN(C)S(=O)(=O)c1cccc(NC(=S)NNC(=O)c2cc3ccccc3cc2O)c1	35.5µM	–	–	–[15.4 µM]	–
Cc1cc(C)c2c(CN3CCCCC3)cc(=O)oc2c1	–	?	–	?	–
Cc1sc(/N=C/c2c[nH]c3ccccc23)c(C#N)c1C	20µM	·	·	·	·
CC(C)(C)c1ccc(OCc2nn3c(-c4cccnc4)nnc3s2)cc1	–	·	·	·	·
CN1/C(=C/C(=S)NC(=O)C2CCC2)C(C)(C)c2ccccc21	?	–	–	–[15.4 µM]	–
Cc1ccc(C(=O)N2CC(CO)C3(CCNCC3)C2)c(C)c1 (configuration not stated)	–	·	·	·	·
Cc1cccc(-n2c(SCC(=O)Nc3ccccc3Cl)nc3n[nH]c(C)c3c2=N)c1	–	·	–	·	·
Cc1cc(C)n(C(=O)c2cn(C)nc2S(=O)(=O)N2CCN(c3cccc(F)c3)CC2)n1	–	·	·	·	·
CCc1ccc(NS(=O)(=O)c2ccc(OC)c3ncccc23)cc1	?	–	–	–	–
SMILES	12-LOX inh	gsp antagonist	FUS suppressor	gsp ag	Mito fusion act
Cc1nn(-c2ccccc2)cc1C(c1c(N)[nH]c(=S)[nH]c1=O)c1c(N)[nH]c(=S)[nH]c1=O	6.31µM	–	–	–[15.4 µM]	–
CCCCCCCCN1C(=O)[C@H](CC(=O)N2CCOCC2)C[C@@]2(C(=O)OCC)CCCC=C12	–	·	11µM	·	·
CC1Sc2ccc(S(=O)(=O)N3CCC(C(=O)NCC(C)c4ccccc4)CC3)cc2NC1=O (configuration not stated)	–	28µM	?	?	–
CN(CCNC(=O)c1nccnc1N)c1ccccc1	–	·	·	·	·
CNC(=O)c1cccc(NC(=O)c2cccc3cccnc23)c1	–	·	·	·	·
COc1ccc(S(=O)(=O)N(C(=O)c2ccncc2)c2ccc3oc4c(c3c2)CCCC4)cc1	–	–	–	–	11µM
Cc1ccc(S(=O)(=O)NC(=O)NN2CC3CCCC3C2)cc1 (configuration not stated)	3.1µM!	–	–	–	–
CCc1ccc(Nc2n[n+](-c3ccccc3)c(-c3cc(OC)c(OC)cc3Br)s2)cc1	40µM	–	–	·	–
O=Cc1ccc(-c2nc3ccccc3s2)o1	–	–	–	–	–
CCC[n+]1c2ccccc2cc2ccccc21	?	–	–	?	–
CC(C)c1nc2c(c(-c3ccc(Cl)cc3)n1)CCN(C(=O)c1ccc(C(F)(F)F)cc1)CC2	–[6.33 µM]	·	·	·	·
